For 10 compounds, outcome and AC50 results are on record in PubChem BioAssay (EPA / NIEHS).

Read-out in assay [1]: Monocyte Chemoattractant Protein-1 (MCP1), CCL2 (gene 6347)
Briefly: BSK_SAg_MCP1: BioMAP Diversity Plus: SAg Assay for Monocyte Chemoattractant Protein-1 (MCP1) Biomarker Activity (AID 2283090). As to conditions: primary human HUVEC with PBMC; actives raise or lower the signal. In a few lines:
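MCP-1 levels in the endothelial–PBMC SAg co-culture were quantified by ELISA at 24 h post-dosing; both increases and decreases versus DMSO scored. Cytotoxicity monitored by SRB total protein in parallel cultures.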

Read-out in assay [2]: E-selectin (Homo sapiens) (UniProt P16581)
Briefly: BSK_SAg_Eselectin: BioMAP Diversity Plus: SAg Assay for Eselectin Biomarker Activity (AID 2283091). As to conditions: primary human HUVEC with PBMC; actives raise or lower the signal. Put shortly:
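Co-culture: HUVEC + PBMC. Dose compound; 24 h. ELISA for E-selectin. Bidirectional fit vs DMSO.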

Read-out in assay [3]: Monokine induced gamma interferon (MIG), CXCL9 (gene 4283)
Briefly: BSK_SAg_MIG: BioMAP Diversity Plus: SAg Assay for Monokine induced gamma interferon (MIG) Biomarker Activity (AID 2283092). To be noted: primary human HUVEC with PBMC; actives raise or lower the signal. Put shortly: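 Measures CXCL9 protein by ELISA in a human vascular primary-cell co-culture (umbilical vein endothelium with PBMC) 24 h after chemical addition. Activity is scored up or down from the DMSO control.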

Assay [4] can be described thus: BSK_SAg_PBMCCytotoxicity: PBMC Cytotoxicity Assessment in the BioMAP Diversity Plus: SAg Assay (AID 2283093).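 Further: PBMC viability measured as Alamar Blue reduction fluorescence at 546/580 nm; fitted both ways against DMSO so a hit may be loss or gain of signal.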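 On AC50: PBMC superantigen activated with SEB plus TSST-1 one hour after compound addition.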 As to conditions: primary human HUVEC with PBMC. Put shortly:
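HUVEC/PBMC co-culture; PBMC exposed to chemical 1 h before SEB and TSST-1 activation (20 ng/mL each), incubated 90 h, then Alamar Blue 6 h, fluorescence 546/580 nm. Bidirectional fit versus DMSO baseline.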

Read-out in assay [5]: Interleukin-8 (IL8), CXCL8 (gene 3576)
Briefly: BSK_SAg_IL8: BioMAP Diversity Plus: SAg Assay for Interleukin-8 (IL8) Biomarker Activity (AID 2283094). As to conditions: primary human HUVEC with PBMC; actives raise or lower the signal. Put shortly:
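Human umbilical vein endothelial cells co-cultured with PBMC, stimulated with superantigen; IL-8 measured by ELISA 24 h after chemical dosing. Bidirectional fitting versus DMSO; SRB staining in parallel cultures tracks cytotoxicity.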

Assay [6] can be described thus: BSK_SAg_Proliferation: Cell Proliferation Assessment in the BioMAP Diversity Plus: SAg Assay (AID 2283095). As to conditions: primary human HUVEC with PBMC. In a few lines:
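Human umbilical vein endothelial cells co-cultured with PBMC; sulforhodamine B total-protein staining (0.1% SRB after 10% TCA fixation, absorbance 560 nm) at 96 h in sub-confluent culture. Fitted bidirectionally against DMSO.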

A short description of assay [7]: BSK_SAg_SRB: Viability Assessment in the BioMAP Diversity Plus: SAg Assay (AID 2283096).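 Further: cells read one day after compound addition; hits may be either gain or loss of signal compared with DMSO.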 To be noted: primary human HUVEC with PBMC. Put shortly:
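Human umbilical vein endothelial cells co-cultured with PBMC, read 24 h after compound dosing. Total protein measured by sulforhodamine B staining (0.1% SRB after 10% TCA fixation, absorbance 560 nm); bidirectional fit versus DMSO baseline.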

For assay [8], the target named is human Phosphodiesterase 10 (PDE10), PDE10A (gene 10846) (UniProt Q9Y233). Briefly: NVS_ENZ_hPDE10: NovaScreen (NVS) Enzymatic Assay for human Phosphodiesterase 10 (PDE10) (AID 2283195; active means hit-call score of the fitted dose curve at least 0.9, where 1 is the maximum). In a few lines:
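Recombinant human PDE10 with fluorescent substrate, 1 h, product separated by electrophoretic mobility shift. Loss of enzyme activity fitted against DMSO; initial screen 25 uM in duplicate, actives run to 50 uM maximum.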

Assay [9] concerns the target Cytochrome P450 3A4 (Homo sapiens) (UniProt P08684). Briefly: NVS_ADME_hCYP3A4: NovaScreen (NVS) CYP450-related Enzyme Activity (ADME) Assay for human CYP3A4 (AID 2283110; active means hit-call score of the fitted dose curve at least 0.9, where 1 is the maximum). Put shortly: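 Cell-free recombinant enzyme expressed in insect cells; fluorescent substrate turnover read after 0.33 h, acetonitrile as negative control. Primary screen in duplicate at 10 uM, actives then tested in concentration series.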

Assay [10] addresses human Beta-secretase (BACE), BACE1 (gene 23621) (UniProt P56817). Briefly: NVS_ENZ_hBACE: NovaScreen (NVS) Enzymatic Assay for human Beta-secretase (BACE) (AID 2283140; active means hit-call score of the fitted dose curve at least 0.9, where 1 is the maximum;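 further: hits are inhibitors that reduce fluorescent substrate signal versus DMSO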). Put shortly:
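Cell-free assay of recombinant Sf9-expressed human BACE with fluorescent substrate, read by fluorescence intensity after 1 h. Primary screen in duplicate at 25 uM; actives then run in concentration series; loss of signal relative to DMSO.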

For assay [11], the target named is human Ephrin type-A Receptor 1 (EphA1), EPHA1 (gene 2041) (UniProt P21709). Briefly: NVS_ENZ_hEphA1: NovaScreen (NVS) Enzymatic Assay for human Ephrin type-A Receptor 1 (EphA1) (AID 2283158; active means hit-call score of the fitted dose curve at least 0.9, where 1 is the maximum;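 further: activity is signal loss versus DMSO meaning EphA1 kinase inhibition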). In a few lines: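 Chemicals first tested in duplicate at 25 uM against recombinant EphA1 with a fluorescent substrate; those passing threshold went to singleton dose-response topping at 50 uM. Activity read 1 h later as mobility-shift fluorescence, loss of signal relative to DMSO.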
Chain of human Ephrin type-A Receptor 1 (EphA1), EPHA1 (gene 2041) (P21709 whole entry, looked up): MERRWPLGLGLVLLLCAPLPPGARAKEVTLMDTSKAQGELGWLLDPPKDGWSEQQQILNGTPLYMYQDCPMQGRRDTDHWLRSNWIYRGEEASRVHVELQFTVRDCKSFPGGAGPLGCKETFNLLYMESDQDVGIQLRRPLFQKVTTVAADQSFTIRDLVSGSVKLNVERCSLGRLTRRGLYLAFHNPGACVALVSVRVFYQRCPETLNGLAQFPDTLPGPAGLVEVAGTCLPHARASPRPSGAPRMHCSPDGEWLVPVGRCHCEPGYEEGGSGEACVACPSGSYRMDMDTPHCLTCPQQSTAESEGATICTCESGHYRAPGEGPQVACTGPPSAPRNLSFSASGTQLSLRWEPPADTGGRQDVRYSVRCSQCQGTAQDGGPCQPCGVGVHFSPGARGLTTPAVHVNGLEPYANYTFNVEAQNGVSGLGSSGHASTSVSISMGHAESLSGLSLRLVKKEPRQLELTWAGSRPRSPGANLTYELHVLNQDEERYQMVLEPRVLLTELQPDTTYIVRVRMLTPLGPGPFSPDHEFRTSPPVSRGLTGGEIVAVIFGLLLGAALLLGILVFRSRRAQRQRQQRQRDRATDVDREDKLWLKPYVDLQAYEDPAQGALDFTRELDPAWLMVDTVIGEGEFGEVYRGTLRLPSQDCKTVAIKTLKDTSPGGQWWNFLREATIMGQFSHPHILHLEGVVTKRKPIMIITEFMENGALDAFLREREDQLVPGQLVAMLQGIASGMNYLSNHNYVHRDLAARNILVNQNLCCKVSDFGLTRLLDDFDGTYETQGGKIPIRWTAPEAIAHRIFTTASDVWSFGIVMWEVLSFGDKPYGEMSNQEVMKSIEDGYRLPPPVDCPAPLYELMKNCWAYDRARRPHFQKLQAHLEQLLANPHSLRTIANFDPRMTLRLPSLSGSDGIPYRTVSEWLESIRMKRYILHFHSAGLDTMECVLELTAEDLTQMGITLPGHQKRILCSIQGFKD

The target of assay [12] is human Matrix Metalloproteinase-9 (MMP9), MMP9 (gene 4318) (UniProt P14780). Briefly: NVS_ENZ_hMMP9: NovaScreen (NVS) Enzymatic Assay for human Matrix Metalloproteinase-9 (MMP9) (AID 2283190; active means hit-call score of the fitted dose curve at least 0.9, where 1 is the maximum;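 further: cell-free recombinant MMP9 protease activity read by fluorescent substrate signal; active means inhibition seen as loss of fluorescence signal versus DMSO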). In a few lines:
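Inhibition was scored as loss of fluorescence signal against DMSO controls. The recombinant protease was exposed to chemicals for 1 hour before reading; initial testing used 25 uM in duplicate.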

Results filed as inconclusive are left out. The source made the active and inactive calls. How the source made its calls, unless noted: active means hit-call score of the fitted dose curve at least 0.9, where 1 is the maximum; inactive means score below 0.9.

Chain of human Phosphodiesterase 10 (PDE10), PDE10A (gene 10846) (Q9Y233 whole entry, looked up): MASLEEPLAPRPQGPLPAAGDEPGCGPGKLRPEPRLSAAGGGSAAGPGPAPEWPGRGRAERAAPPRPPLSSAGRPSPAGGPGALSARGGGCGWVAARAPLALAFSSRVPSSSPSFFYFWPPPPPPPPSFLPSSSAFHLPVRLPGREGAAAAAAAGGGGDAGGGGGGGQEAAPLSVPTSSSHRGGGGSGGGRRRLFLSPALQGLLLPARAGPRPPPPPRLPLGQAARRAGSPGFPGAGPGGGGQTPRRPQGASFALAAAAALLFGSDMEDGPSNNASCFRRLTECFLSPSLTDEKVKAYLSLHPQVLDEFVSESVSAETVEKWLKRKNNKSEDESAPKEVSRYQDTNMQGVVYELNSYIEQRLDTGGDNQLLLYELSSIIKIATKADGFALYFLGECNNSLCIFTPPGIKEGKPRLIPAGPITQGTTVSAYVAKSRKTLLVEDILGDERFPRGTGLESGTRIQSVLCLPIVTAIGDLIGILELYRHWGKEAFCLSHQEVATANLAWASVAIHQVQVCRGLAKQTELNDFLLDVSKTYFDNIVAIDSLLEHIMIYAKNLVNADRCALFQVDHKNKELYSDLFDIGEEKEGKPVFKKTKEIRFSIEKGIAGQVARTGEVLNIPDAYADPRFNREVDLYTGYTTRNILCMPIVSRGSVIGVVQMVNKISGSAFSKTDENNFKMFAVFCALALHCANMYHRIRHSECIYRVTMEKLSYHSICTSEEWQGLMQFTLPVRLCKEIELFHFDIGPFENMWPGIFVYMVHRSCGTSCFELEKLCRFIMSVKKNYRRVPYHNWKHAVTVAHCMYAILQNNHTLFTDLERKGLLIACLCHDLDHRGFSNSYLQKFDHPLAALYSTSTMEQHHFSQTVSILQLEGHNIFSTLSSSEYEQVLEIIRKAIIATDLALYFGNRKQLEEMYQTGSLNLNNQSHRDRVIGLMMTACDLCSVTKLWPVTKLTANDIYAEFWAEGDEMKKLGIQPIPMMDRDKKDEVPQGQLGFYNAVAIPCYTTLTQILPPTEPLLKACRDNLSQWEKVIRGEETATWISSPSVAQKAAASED
Chain of E-selectin (Homo sapiens) (P16581 whole entry, looked up): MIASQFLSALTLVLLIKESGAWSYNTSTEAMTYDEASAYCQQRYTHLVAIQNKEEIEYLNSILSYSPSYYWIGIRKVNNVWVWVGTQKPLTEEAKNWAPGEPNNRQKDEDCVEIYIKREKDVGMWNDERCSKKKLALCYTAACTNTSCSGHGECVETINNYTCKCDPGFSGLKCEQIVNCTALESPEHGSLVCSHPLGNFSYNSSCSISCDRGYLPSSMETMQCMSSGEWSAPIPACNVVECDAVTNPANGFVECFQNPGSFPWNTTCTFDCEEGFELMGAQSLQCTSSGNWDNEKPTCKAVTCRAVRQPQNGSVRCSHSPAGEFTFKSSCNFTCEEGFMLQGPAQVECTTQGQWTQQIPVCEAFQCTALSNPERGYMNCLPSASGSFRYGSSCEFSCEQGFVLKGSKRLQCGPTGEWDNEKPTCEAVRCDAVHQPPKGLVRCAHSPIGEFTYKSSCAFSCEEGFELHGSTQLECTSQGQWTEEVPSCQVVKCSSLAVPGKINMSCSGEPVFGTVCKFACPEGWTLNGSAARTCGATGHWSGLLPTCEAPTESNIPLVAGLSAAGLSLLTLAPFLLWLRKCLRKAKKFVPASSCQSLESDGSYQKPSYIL
Chain of human Beta-secretase (BACE), BACE1 (gene 23621) (P56817 whole entry, looked up): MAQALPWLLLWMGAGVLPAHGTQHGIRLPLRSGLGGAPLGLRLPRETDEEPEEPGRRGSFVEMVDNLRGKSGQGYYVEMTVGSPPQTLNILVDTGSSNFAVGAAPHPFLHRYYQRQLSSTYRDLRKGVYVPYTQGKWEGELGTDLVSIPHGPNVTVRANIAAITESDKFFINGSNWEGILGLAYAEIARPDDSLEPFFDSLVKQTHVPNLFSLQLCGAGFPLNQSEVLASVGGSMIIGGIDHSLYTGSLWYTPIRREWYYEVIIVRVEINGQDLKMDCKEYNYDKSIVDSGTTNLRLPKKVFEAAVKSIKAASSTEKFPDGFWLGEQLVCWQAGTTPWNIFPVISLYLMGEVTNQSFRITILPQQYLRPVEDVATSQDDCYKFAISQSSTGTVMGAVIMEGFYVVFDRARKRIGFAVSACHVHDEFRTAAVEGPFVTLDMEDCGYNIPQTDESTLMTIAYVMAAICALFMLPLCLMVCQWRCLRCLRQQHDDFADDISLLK
Chain of human Matrix Metalloproteinase-9 (MMP9), MMP9 (gene 4318) (P14780 whole entry, looked up): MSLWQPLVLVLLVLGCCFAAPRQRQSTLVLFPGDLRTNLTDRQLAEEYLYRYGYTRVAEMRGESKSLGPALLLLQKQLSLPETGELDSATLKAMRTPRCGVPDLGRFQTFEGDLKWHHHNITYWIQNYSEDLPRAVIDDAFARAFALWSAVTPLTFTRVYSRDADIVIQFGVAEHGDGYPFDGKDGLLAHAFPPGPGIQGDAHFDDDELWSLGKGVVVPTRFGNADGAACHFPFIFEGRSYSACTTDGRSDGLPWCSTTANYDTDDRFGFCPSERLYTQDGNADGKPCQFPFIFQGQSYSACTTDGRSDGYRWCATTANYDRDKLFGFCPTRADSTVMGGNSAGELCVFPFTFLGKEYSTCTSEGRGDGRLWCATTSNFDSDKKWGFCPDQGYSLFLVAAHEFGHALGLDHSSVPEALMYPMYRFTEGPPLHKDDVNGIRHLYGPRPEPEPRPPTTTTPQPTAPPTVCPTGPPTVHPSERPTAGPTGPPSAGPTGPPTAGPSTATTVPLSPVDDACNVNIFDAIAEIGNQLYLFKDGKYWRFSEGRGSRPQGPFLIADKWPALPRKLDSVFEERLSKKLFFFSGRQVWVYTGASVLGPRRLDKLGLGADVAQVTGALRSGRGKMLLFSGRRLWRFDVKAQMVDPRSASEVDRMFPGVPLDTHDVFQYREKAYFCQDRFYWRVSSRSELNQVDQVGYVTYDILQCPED
Chain of Cytochrome P450 3A4 (Homo sapiens) (P08684 whole entry, looked up): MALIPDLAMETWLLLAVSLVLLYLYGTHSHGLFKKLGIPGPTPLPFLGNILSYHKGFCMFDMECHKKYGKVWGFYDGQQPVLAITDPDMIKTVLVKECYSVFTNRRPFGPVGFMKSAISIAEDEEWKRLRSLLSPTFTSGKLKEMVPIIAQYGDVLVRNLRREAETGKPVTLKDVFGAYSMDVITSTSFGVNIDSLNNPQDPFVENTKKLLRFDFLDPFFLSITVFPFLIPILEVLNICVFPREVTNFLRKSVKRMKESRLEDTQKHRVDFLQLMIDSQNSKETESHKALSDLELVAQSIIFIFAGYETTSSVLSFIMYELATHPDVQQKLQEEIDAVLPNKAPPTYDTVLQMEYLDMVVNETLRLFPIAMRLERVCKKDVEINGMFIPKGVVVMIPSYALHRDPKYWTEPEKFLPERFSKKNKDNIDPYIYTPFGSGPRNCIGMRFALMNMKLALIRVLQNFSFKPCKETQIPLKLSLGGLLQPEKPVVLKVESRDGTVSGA

For the compound `OCC(F)(F)C(F)(F)C(F)(F)F`, the outcome in [1], in assay [2], in assay [3], in [4], in assay [5] and in [6] was inactive. Also, the outcome in [7] was inactive.

In general, AC50 refers to the concentration at which the activity in the assay is half-maximal. As for `CO[Si](OC)(c1ccccc1)c1ccccc1`, the result in assay [1], in assay [2], in assay [3], in assay [5], in assay [7] and in [8] was inactive. In addition, the AC50 in assay [4] was 33.8 µM (active); in assay [6], 20 µM (active).

Turning to `OCCCC(F)(F)C(F)(F)C(F)(F)F`, the result in [1], in [2], in assay [3], in assay [4], in assay [5] and in assay [6] was inactive. The result in assay [7] was inactive.

Consider `CCN(CC)c1ccc2c(C)cc(=O)oc2c1`, for which the result in assay [1], in [2], in assay [3], in assay [4], in assay [5] and in assay [6] was inactive. The result in [7], in [9], in assay [11] and in [8] was inactive. In assay [10], the AC50 was 36.4 µM (active).

Consider `CC(C)=CCCC(C)CCOC(=O)C(C)C` (stereo not drawn), for which the call in assay [8] was inactive.

Consider `FC(F)(F)C(F)(F)C(F)(F)C(F)(F)C(F)(F)C(F)(F)C(F)(F)C(F)(F)CCS`, for which the result in assay [1], in [2], in assay [3], in assay [4], in [5] and in assay [6] was inactive. Moreover, the result in assay [7] was inactive.

In the case of `O=C(O)C(F)(OC(F)(F)C(F)(OC(F)(F)C(F)(OC(F)(F)C(F)(F)C(F)(F)F)C(F)(F)F)C(F)(F)F)C(F)(F)F` (stereo not drawn), the result in assay [1], in [2], in assay [3], in assay [4], in assay [5] and in [6] was inactive. The outcome in assay [7] was inactive.

Take `O=C(O)C(F)(F)C(F)(F)F`: the outcome in [1], in assay [2], in assay [3], in assay [4], in assay [5] and in assay [6] was inactive. For the same compound, the result in assay [7] was inactive.

`C=C(C)C(=O)OCCC(F)(F)C(F)(F)C(F)(F)C(F)(F)C(F)(C(F)(F)F)C(F)(F)F`: the outcome in assay [1], in assay [2], in assay [3], in [4], in assay [5] and in [6] was inactive. The result in assay [7] was inactive.

As to `CCc1ccc(C(c2ccc(CC)cc2)C(Cl)Cl)cc1`, the half-maximal activity concentration (AC50) in assay [1] is 31.8 µM (active); in assay [2], 26 µM (active); in assay [3], 33.6 µM (active); in assay [4], 14.5 µM (active); in assay [6], 8.44 µM (active); in [7], 29.1 µM (active). In addition, the concentration at half-maximal activity (AC50) is 3.11 µM (active) in [10] and 14.1 µM (active) in assay [8]. Further, the result in assay [5], in [11] and in assay [12] was inactive.
